Each target was assayed with Nc1ncnc2c1ncn2[C@@H]1O[C@H](COP(=O)(O)OP(=O)(O)OP(=O)(O)O)[C@@H](O)[C@H]1O [adenosine 5'-triphosphate] (assay: log2 fold change of tryptic peptide abundance, ligand vs vehicle (limited proteolysis) (log2 ratio); higher = more trypsin-susceptible (destabilized)). Conditions: ligand concentration: 5 mM; sample: E. coli desalted lysate; replicate design: treated before aliquoting.
Method: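 HT-PELSA: desalted E. coli K-12 BW25113 lysate (with 12 mM MgCl2) incubated with 5 mM ATP (pH 7) or water for 30 min at 25 C, then a 4 min trypsin pulse at 22 C. Peptides were quantified by DIA-MS (4 replicates). Value is the peptide log2 fold change (treated/control); negative = stabilized. Scale: negative = ligand-stabilized region.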
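Further: lysate desalted by size exclusion to strip endogenous ATP, peptide intensities built from DIA-NN precursor signals, and peptides missing any value discarded before comparison.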

Going from “UniProt P11557 (peptide sequence: AVSTLPADVQAK, peptide start residue: 402)” to “UniProt P23830 (peptide sequence: EALGVLHFK, peptide start residue: 132)”, the log2 fold change falls from 0.435 to -0.891.

First: UniProt P09030 (peptide sequence: CSFLPEER, peptide start residue: 177)
Second: UniProt P38051 (peptide sequence: QAQQLGEWLMADDKNQR, peptide start residue: 267)
The log2 fold change of the first is lower: -1.54 for the first, -0.448 for the second.

Going from “UniProt P37349 (peptide sequence: LIAKGPEAEEALIAFR, peptide start residue: 217)” to “UniProt P77364 (peptide sequence: IDSQTAGGKAPLGVASVAK, peptide start residue: 295)”, the log2 fold change falls from 0.492 to -0.814.

Compared with “UniProt P76034 (peptide sequence: DAPCEVILLGGVYQKK, peptide start residue: 127)”, “UniProt P38035 (peptide sequence: APILLNGPTGAGK, peptide start residue: 209)” is lower in log2 fold change: -0.81 for the first, -1.38 for the second.

Going from “UniProt P21499 (peptide sequence: DGQLVFTR, peptide start residue: 65)” to “UniProt P0AB96 (peptide sequence: LCRPSEVVLEILPDAQK, peptide start residue: 105)”, the log2 fold change rises from -0.675 to 0.492.

First: UniProt P27296 (peptide sequence: SIPHIIVTSATLR, peptide start residue: 451)
Second: UniProt P21507 (peptide sequence: DVLGSAPTGTGK, peptide start residue: 43)
The log2 fold change of the first is higher: -2.01 for the first, -3.34 for the second.

Compared with “UniProt P16691 (peptide sequence: VGFNANLRDPNMR, peptide start residue: 36)”, “UniProt P0AB12 (peptide sequence: VVSVETAQAAR, peptide start residue: 129)” is higher in log2 fold change: -0.259 for the first, 0.652 for the second.

Going from “UniProt P00954 (peptide sequence: QHLELSR, peptide start residue: 152)” to “UniProt P39343 (peptide sequence: IKNNDHNHNTVDLGYQIYHGNTL, peptide start residue: 310)”, the log2 fold change rises from -0.982 to -0.756.

First: UniProt P75915 (peptide sequence: VLGSLYYR, peptide start residue: 10)
Second: UniProt P15081 (peptide sequence: AFDTLCQQGR, peptide start residue: 30)
The log2 fold change of the first is higher: 0.747 for the first, -0.599 for the second.

Going from “UniProt P04825 (peptide sequence: GLENLSGDLYEK, peptide start residue: 853)” to “UniProt P69829 (peptide sequence: EKMGSTGIGNGIAIPHGKLEEDTLR, peptide start residue: 58)”, the log2 fold change rises from -0.937 to 0.37.

“UniProt P33343 (peptide sequence: LSLITNDKITGNDK, peptide start residue: 95)” and “UniProt P37745 (peptide sequence: WVGVLLSADNK, peptide start residue: 98)” are within 0.2 log units of each other in log2 fold change: -0.561 for the first, -0.542 for the second.

Going from “UniProt P27828 (peptide sequence: DTTERPEAVTAGTVR, peptide start residue: 309)” to “UniProt P0A8Y3 (peptide sequence: VVVLSNTNR, peptide start residue: 103)”, the log2 fold change rises from -0.6 to 0.564.

“UniProt P10443 (peptide sequence: GLPVVATNDVR, peptide start residue: 193)” and “UniProt P76558 (peptide sequence: TNLFMKPIFSQAR, peptide start residue: 427)” are within 0.2 log units of each other in log2 fold change: 0.539 for the first, 0.538 for the second.

First: UniProt P15082 (peptide sequence: QRQAAILEYLQK, peptide start residue: 5)
Second: UniProt P31808 (peptide sequence: TGMTFDAQPGR, peptide start residue: 236)
The log2 fold change of the first is higher: 2.18 for the first, -0.533 for the second.

Reference: the supplement of paper PMC12819154, “High-throughput peptide-centric local stability assay extends protein–ligand identification to membrane proteins, tissues and bacteria” (Nature Structural & Molecular Biology, 2025)
